# ChEMBL document CHEMBL3988442, “University of Dundee, Small-Polar-MMV Screening Library” (2021)
# Hit rate of the full screen: of about 48,000 compounds, about 13,000 (27%) showed an effect of 50% or more. The list shows a part of the results.
# Tested on: Wolbachia pipientis
# Assay: Anti-Wolbachia Cell-Based Screen
# Assay type: functional
# Set-up: scale not given: in the data most compounds retested in dose-response had high values
# Details: 5 µM
row,SMILES,Percent Effect
1,COc1ccc2c(c1)CCCC2CC(=O)NCC(C)(C)C(=O)O (stereo not given),-16.88%
2,CC(C)CN1C[C@@H]2OCC(=O)N(c3ccccc3)[C@@H]2C1,-2.791%
3,CC(C)c1nc2n(n1)CC(NCc1nnc(C(C)C)o1)CC2 (stereo not given),2.327%
4,CCS(=O)(=O)N1CCC2(CC(=O)N(c3cccc(C)c3)C2)C1 (stereo not given),-28.77%
5,CC(=O)N[C@@H](C)C(=O)NCc1cccnc1Oc1ccccc1F,-9.866%
6,CC(C)Oc1cccc(CNC(=O)NC2(CO)CCCC2)c1,12.23%
7,CS(=O)(=O)N1Cc2ccnn2CC(C(=O)NCc2cccnc2)C1.O=C(O)C(F)(F)F.O=C(O)C(F)(F)F (stereo not given),101.4%
8,CCn1nc2c(cc1=O)CN(Cc1cc(C)on1)CC2,0.747%
9,CCC(=O)N1CC[C@@H](c2ccc3ccccc3c2)[C@H](O)C1,-8.5%
10,Cc1ccc(NC2CCN(C(=O)c3ccsc3)CC2)nn1,-4.871%
11,CCc1ccc2nc(NCC(O)CO)cc(C)c2c1 (stereo not given),-9.237%
12,Cc1ccc(NC2CCN(C(=O)c3ccc(C#N)cc3)CC2)nn1,103.2%
13,CCN(CC)c1ccc2ccc(C(=O)NC3CC3)cn12,-16.69%
14,CCOc1ccc(CN2CC[C@](C)(O)C(C)(C)C2)cn1,-8.073%
15,Cc1nn(CC(=O)N2CCN(c3cnccn3)CC2)c(C)c1Cl,4.895%
16,COc1ccc(C(=O)N2C[C@@H](O)[C@H](NCc3ncccc3C)C2)cc1,82.18%
17,COCCN1CCCN(C(=O)c2scnc2C)CC1,111.8%
18,CC(=O)Nc1nc(CN2CCn3c(nnc3C3CC3)C2)cs1,-1.677%
19,Cc1nn(C)c(C)c1C1CCCN1Cc1cccc(C(N)=O)c1 (stereo not given),1.349%
20,COc1ccc(CNC(=O)NC2CCN(c3ccccc3)C2=O)cc1 (stereo not given),-1.645%
21,CCN1CCN(C[C@@H]2CN(Cc3cnc(C(C)C)nc3)C[C@@H]2CO)CC1,-21.09%
22,CC(C)(C)c1nc(CN(Cc2cccs2)C2CCS(=O)(=O)C2)cs1 (stereo not given),26.63%
23,Cc1ccc(CN2C[C@@H](c3ccccc3)[C@@]3(CCNC3=O)C2)o1,33.3%
24,CC(C)NC(=O)C1Cc2nc(-c3ccsc3)sc2N1CC1CC1 (stereo not given),78.87%
25,NC(=O)CN1CCCC(C(=O)N2CCC(Oc3ncccn3)CC2)C1 (stereo not given),-4.684%

row,SMILES,Percent Effect
1,NCC1CN(C(=O)c2cccc(-n3cccn3)c2)CCO1 (stereo not given),12.21%
2,CC(C)[C@H](Nc1nc(C2CCCC2)nc2c1cnn2C)C(N)=O,-0.02427%
3,CN(C)CCNC(=O)c1ccc2ccc(N(C)CC3CC3)n2c1,115.7%
4,NCC1CCN(C2CCN(c3ccc(-c4ccco4)cc3)CC2)C1 (stereo not given),-12.7%
5,CC(c1cccc(-c2ccc(C(=O)O)cc2Cl)c1)N(C)C (stereo not given),-4.101%
6,CNS(=O)(=O)c1ccc(CNC(=O)NCC2CCOC2)cc1 (stereo not given),7.061%
7,Cc1ccc(C(CNC(=O)Cc2nc3ncccn3n2)N(C)C)cc1 (stereo not given),-10.58%
8,Cc1cc(C)c(N(CC(O)CNCc2ccco2)S(C)(=O)=O)c(C)c1.O=C(O)c1ccccc1 (stereo not given),101.1%
9,CC(C)c1cccc(CSc2nnc(Cn3cncn3)o2)n1,-1.93%
10,Cc1ncsc1C(=O)N1CC(C)Sc2ccccc21 (stereo not given),0.6302%
11,O=C(NCCC1CCCCO1)c1cc(COc2ccccc2F)[nH]n1 (stereo not given),0.1687%
12,CS(=O)(=O)N1CCOCC12CCN(c1nncs1)CC2,4.354%
13,Cc1cccc(NS(=O)(=O)c2ccc(C#N)nc2)c1C#N,-1.647%
14,COc1c(C2CCCN2C(=O)c2ccc3cc[nH]c3c2)c(C)nn1C (stereo not given),-0.02537%
15,NC(=O)c1cc(C2CCCN(Cc3ccc4c(c3)OCCO4)C2)n[nH]1 (stereo not given),95.83%
16,Cc1nn(C)c(N(C)C)c1CNC1CCOc2c(F)cccc21 (stereo not given),-12.9%
17,CCc1nccn1CC(=O)Nc1cccc(C(=O)N(C)C)c1,117.3%
18,Cc1nc(NC(=O)C(C)S(C)(=O)=O)sc1Cc1ccc(F)cc1 (stereo not given),3.284%
19,CCOC(=O)[C@]12CCCN(Cc3cccs3)C[C@H]1CN(C(C)C)C2.O=C(O)C(F)(F)F.O=C(O)C(F)(F)F,108.6%
20,CCSc1ccc(NC(=O)NC(C)c2ccncc2)cn1 (stereo not given),4.069%
21,CCc1cc(N[C@H]2CC[C@H](O)CC2)n2nc(C)c(C)c2n1,-14.47%
22,Cc1nc(CN2CCCN(C(=O)c3sccc3C#N)CC2)cs1,111.7%
23,CN1C(=O)CC(c2ccncc2)C12CCN(c1ncccn1)CC2.O=C(O)C(F)(F)F (stereo not given),-40.6%
24,CC(C)c1nc(C2CCCN(C(=O)Cc3cccnc3)C2)no1 (stereo not given),-1.83%
25,O=S1(=O)CCC(N(CCc2ccc3c(c2)CCO3)C2CC2)C1 (stereo not given),-1.378%

row,SMILES,Percent Effect
1,Cc1nc(C)n(CC2CCCN2Cc2nc3ccccc3n2C)n1 (stereo not given),1.241%
2,COc1ccccc1OCC(=O)N1CCC[C@]2(C[C@@H](OC)CO2)C1,-30.12%
3,CC(O)(CNC(=O)c1cccnc1-n1cccn1)c1ccsc1 (stereo not given),107.4%
4,CCCC1(CO)CCCN(Cc2nccs2)C1 (stereo not given),-16.5%
5,N#CCC(=O)NCc1nnc2n1CCN(Cc1ccsc1)C2,-8.086%
6,CSCCC(NC(=O)c1ccc2ccccc2n1)C(=O)NC1CC1 (stereo not given),3.734%
7,O=C(O)C(F)(F)F.O=C(c1ncccn1)N1CC[C@H]2OCC[C@@]2(COc2ccccn2)C1,-10.25%
8,CCN(CC)C(=O)[C@@H]1C[C@H](N)CN1C(=O)c1cc2c([nH]c1=O)CCC2,-7.026%
9,Cc1noc(CCCC(=O)N(CCC(=O)O)Cc2ccc(F)c(F)c2)n1,101.8%
10,COc1c(F)cc(F)cc1-c1nc2c([nH]1)CCNC2,-0.5434%
11,O=C(c1ccc(C2CCCO2)s1)N1CCCOCC1 (stereo not given),7.048%
12,CN(C)c1cccc(C(=O)N2CCCC2c2ncc3c(n2)CCNC3)c1.Cl (stereo not given),118.3%
13,Cl.O=C(NCc1ccc(F)cc1)N1CCN(CC(O)C2CC2)CC1 (stereo not given),111%
14,Cc1cccc(CN2C[C@@H]3OCCN(S(=O)(=O)N(C)C)[C@@H]3C2)c1.O=C(O)C(F)(F)F,1.609%
15,O=C(c1ccncc1)N1CCC(O)(Cn2ccc3ccncc32)CC1,-4.152%
16,COc1cc(CNC(=O)Nc2nnc(C(F)(F)F)s2)ccc1O,-18.17%
17,Cc1ncsc1C(=O)N1CCc2nnc(C3CCCCN3C)n2CC1 (stereo not given),103.3%
18,Cc1nc2c(c(N3CCCOCC3)n1)CCN(c1nccs1)CC2,108.7%
19,CC(C)COC1CCN(C(=O)c2cc3ccccc3c(=O)[nH]2)CC1,-14.3%
20,O=C(O)CSc1nnc(-c2cn[nH]c2)n1-c1ccccc1C(F)(F)F,-22.33%
21,COc1ccc(Cn2nc(C(N)=O)ccc2=O)c(Cl)c1,8.088%
22,CC(=O)N1CCOC[C@H](Oc2ccc(C(F)(F)F)cc2)C1,-13.29%
23,Cn1cc(CNC2CCc3ncnn3C2)c(-c2cccnc2)n1 (stereo not given),-2.662%
24,CN(C)c1cc2c(nn1)CCN(C(=O)C1COc3ccccc3C1)C2 (stereo not given),-4.709%
25,CCCc1nc(C(=O)N2CCCn3nc(CCC(=O)O)cc3C2)cs1,-10.82%

row,SMILES,Percent Effect
1,COCC(=O)N(C)Cc1ccc(OCc2cccs2)cc1,1.693%
2,OC1(CN2CCCC2)COCCN(c2noc(-c3ccccc3)n2)C1 (stereo not given),-20.3%
3,CC(C)CN1CC(O)CN(S(=O)(=O)c2ccccc2)CC1=O (stereo not given),100.2%
4,CO[C@H]1CCN(Cc2cnn(C)c2)[C@@H]2CN(Cc3cccnc3)C[C@H]12.O=C(O)C(F)(F)F.O=C(O)C(F)(F)F.O=C(O)C(F)(F)F,4.089%
5,COCCN1CCc2cc(C(=O)N(C)C)c(NCC3CC3)nc2CC1.O=C(O)C(F)(F)F.O=C(O)C(F)(F)F,1.501%
6,O=S(=O)(c1ccc(F)cc1)N1CCOC[C@H](Oc2cnccn2)C1,-9.472%
7,Cc1cc(CN(C)C(=O)NC2CCN(S(C)(=O)=O)CC2)no1,-12.59%
8,Cc1cc(CN2CCC(CNC(=O)CN3CCCCCC3)C2)[nH]n1 (stereo not given),4.399%
9,COc1ccccc1OCc1cc(C(=O)N2CC(O)C2)n[nH]1,-12.52%
10,COCC1CN(Cc2ccoc2)Cc2cn(CC3CCCC3)nc21 (stereo not given),-3.642%
11,Cn1cc2c(n1)C(CNC1CCOCC1)OCC2.O=C(O)C(F)(F)F (stereo not given),-8.385%
12,O=C(NCC1(O)CCC1)c1cccc(-n2cccn2)c1,119.5%
13,CCc1nc(CNC(=O)Nc2ccc(C(=O)NC)cc2C)cs1,-1.988%
14,Cc1ccc(C(CNCc2ccncc2)N2CCOCC2)s1 (stereo not given),-8.996%
15,Cc1cnn(C2CN(c3nc(C)cc(N(C)C)n3)C2)c1,-14.5%
16,O=C(NCc1ccccc1-n1cccn1)N1CCN2CCCCC2C1 (stereo not given),-0.3123%
17,Cc1ccc(NCc2cncc3c2CCN(C(=O)C2CC=CC2)C3)nn1.Cl,36.84%
18,CC(N(C)Cc1nc2c(cnn2C)c(=O)[nH]1)C(C)(C)C (stereo not given),1.899%
19,CC1CCN(c2cc(NC(=O)C3CC3)ncn2)CC1,10.56%
20,O=C(CO)N1CCCC(c2cc(C(F)(F)F)[nH]n2)C1 (stereo not given),144.8%
21,COc1cc(N2CCC3(CCN(Cc4nccs4)CC3)C2)ncn1.O=C(O)C(F)(F)F,189%
22,CNC(=O)[C@H]1C[C@@H]2CN(C(=O)c3occc3C)C[C@@H]2N1S(C)(=O)=O,100.3%
23,COCC(O)CN(C)c1ccnc2ccc(Cl)cc12 (stereo not given),99.68%
24,Cc1[nH]c2c(C)ccc(C)c2c1CC(=O)NCC(O)c1cccnc1 (stereo not given),0.3243%
25,CCS(=O)(=O)N1CCc2ccc(NC(=O)NC3CCCCC3)cc21,108.5%
